Screening data as filed in PubChem.
CYP2C19 inhib: inhibitors of human CYP2C19. P33261. CYP2C19 Supersomes, luciferin-H EGE luminescence, 30 min. inhibition, % at 5 µM. 96,000 tested, 21% active. AID 778;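 active = CYP2C19 inhibition above a set limit at 5 µM in the primary screen, cut at about 50% in these data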
Target sequence (P33261 whole entry, looked up): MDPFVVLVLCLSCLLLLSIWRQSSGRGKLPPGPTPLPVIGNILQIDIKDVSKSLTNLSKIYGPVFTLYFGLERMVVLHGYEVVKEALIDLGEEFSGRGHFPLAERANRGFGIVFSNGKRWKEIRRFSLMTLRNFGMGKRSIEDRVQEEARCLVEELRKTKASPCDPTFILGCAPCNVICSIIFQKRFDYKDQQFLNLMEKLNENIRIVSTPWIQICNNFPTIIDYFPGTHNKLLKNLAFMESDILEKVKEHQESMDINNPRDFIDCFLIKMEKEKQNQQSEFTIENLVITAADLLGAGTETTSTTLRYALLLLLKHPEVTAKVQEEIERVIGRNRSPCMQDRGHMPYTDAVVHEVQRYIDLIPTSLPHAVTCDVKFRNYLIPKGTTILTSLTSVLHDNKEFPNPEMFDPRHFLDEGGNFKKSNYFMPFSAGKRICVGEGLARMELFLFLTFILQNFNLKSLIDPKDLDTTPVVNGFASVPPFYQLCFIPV
CYP2C19 act: increases human CYP2C19 enzyme activity; P33261; recombinant CYP2C19, luciferin-H EGE luminescence; stronger effect = higher value; 0 = fully inhibited enzyme, 1 = untreated enzyme; activation factor at 5 µM; 96,000 tested, under 10 active; AID 1025;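 active = activation factor of at least 2 at 5 µM in the primary screen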
CYP2C9 inh: inhibitors of human CYP2C9; P11712; CYP2C9 Supersomes, luciferin-H conversion, luminescence; inhibition, % at 5 µM; 96,000 tested, 20% active;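 active = blocking of liver enzyme CYP2C9 beyond about 50% at 5 µM, limit read from the data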
PostGolgi ctrl: inhibits growth of the yeast control strain; efflux-deficient yeast background strain, growth absorbance A615, 16 h; inhibition, % at 10 µM; 98,000 tested, 5% active; AID 738
CYP2C9 act: activators of human CYP2C9. P11712. recombinant CYP2C9, luciferin-H conversion, luminescence; stronger effect = higher value; factor 1 = untreated enzyme, 0 = blocked. activation factor at 5 µM. 96,000 tested, 1.4% active;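 active = activation factor of 2 or more for CYP2C9 at a 5 µM dose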
PostGolgi yeast: growth inhibition of a yeast mutant, post-Golgi transport screen. post-Golgi transport phenotypic cell assay. inhibition, % at 10 µM. 98,000 tested, 0.9% active. AID 739;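 also: yeast cells grown in 1536-well plates; yeast grown about 18 h at 30C before absorbance read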
Of the large screens only hits and unclear results are named; the others gave an inactive call. Only some compounds are listed: those with a hit (about 32% of all), similar ones and a draw of the others. Rule as the data show it, unless noted: active = inhibition above about 30%; inactive = the rest.

CCCCCC(=O)N/N=C(\C)c1ccccn1	CYP2C19 inhib 57
CCC(=O)N(CC)c1nc(-c2ccc(OC)cc2)cs1	none
CCC(Sc1nc2ccccc2c(=O)[nH]1)C(=O)O (stereo not given)	none
Cc1c(C(=O)N2CC(C)OC(C)C2)sc2nc(-c3ccc(F)cc3)cn12 (stereo not given)	none
Cc1ccc(C)n1-c1ccc(-c2nnco2)cc1	none
COC(=O)c1cn(C(=O)OC)c2ccccc12	none
CCc1ccccc1N1CCN(S(=O)(=O)c2cc(OC)ccc2OC)CC1	CYP2C19 inhib 100.0, CYP2C9 inh 98.7
O=C(NCc1ccco1)c1cccc(-c2nnc(-c3ccccc3)o2)c1	CYP2C19 inhib 71, CYP2C9 inh 82
CC(C)Nc1nc(Oc2ccc(Cl)cc2Cl)cc(C(F)(F)F)n1	none
N#Cc1c(-c2ccc(Cl)cc2Cl)nc2n(c1=O)CCS2	CYP2C19 inhib 92.6, CYP2C9 inh 61.8, PostGolgi ctrl 32.1
COc1ccc(OC)c(CCNC(=O)CC2Oc3ccccc3NC2=O)c1 (stereo not given)	CYP2C19 inhib 50.1
CN(C)CCCNC(=O)Cc1ccc(Br)cc1	none
Cn1c(C(=O)O)c(CC(=O)Nc2ccc3c(c2)OCCO3)c2ccccc21	CYP2C19 inhib 59, CYP2C9 inh 65
COc1ccccc1-c1cc(-c2ccccc2)nc(SC(C(N)=O)c2ccccc2)c1C#N (stereo not given)	none
COc1ccc(C(C)=O)c(Oc2nc(CN3CCOCC3)nc3scc(-c4cccs4)c23)c1	CYP2C9 inh 51, PostGolgi ctrl 42
Cc1c(O)ccc2c3c(c(=O)oc12)CCC(C)C3 (stereo not given)	CYP2C19 inhib 93.1
O=C(COC(=O)c1ccc(S(=O)(=O)Nc2ccccc2)cc1)NCc1ccco1	CYP2C9 inh 75
CCCC(C)NC(=O)COC(=O)c1ccc(Cl)c(S(N)(=O)=O)c1 (stereo not given)	none
COc1ccc(N(C(=O)c2ccco2)S(=O)(=O)c2cc(Cl)c(Cl)cc2Cl)cc1	CYP2C19 inhib 97, CYP2C9 inh 94, PostGolgi ctrl 31
Cc1cc(C)nc(N(C#N)CN2C(=O)c3ccccc3S2(=O)=O)n1	none
COC(=O)c1c(C(=O)OC)c2cc(C)ccn2c1Cl	CYP2C9 inh 54
Cc1ccc(C(C)C)c(OCCN)c1	none
Cc1csc(SCC(=O)Nc2nc3ccccc3s2)n1	CYP2C19 inhib 92, CYP2C9 inh 94
CCOc1ccccc1NC(=O)CCC(=O)O	none
Cc1cc(C)c(NC(=O)Cn2c(=O)n(Cc3ccco3)c(=O)c3ccccc32)c(C)c1	none
CCOC(=O)c1cnc2nc(NCc3ccc(OCc4ccccc4)cc3)[nH]n2c1=O	CYP2C9 inh 87.1
COC(=O)c1ccccc1NC(=O)C(C)NS(=O)(=O)c1ccc(OC)cc1 (stereo not given)	CYP2C19 inhib 57
C=CCNC(=O)/C(=C/c1ccco1)NC(=O)c1ccc(Br)o1	none
O=C(NCCCN1CCCC1=O)c1cccnc1	none
COc1ccc(N(C(=O)C(C)C)S(=O)(=O)c2ccc3c(c2)n(C)c(=O)n3C)cc1	CYP2C9 inh 65.1
COc1ccc(NC(=O)CC2C(=O)N(CCc3ccccc3)C(=S)N2Cc2cccnc2)cc1 (stereo not given)	CYP2C19 inhib 89.5, CYP2C9 inh 91.7
CCOc1nc(SC(C(C)=O)C(=O)Nc2ccccc2)nc(N(C)C)n1 (stereo not given)	none (no result: CYP2C19 inhib, CYP2C19 act, CYP2C9 inh, CYP2C9 act)
O=C(CSc1nc(-c2ccccc2)nn1C(=O)c1ccccc1)Nc1cccc([N+](=O)[O-])c1	CYP2C9 inh 67.5
Cc1ccc(NC(=O)CSc2nnc(-c3ccco3)c(-c3ccco3)n2)cc1	CYP2C19 inhib 98, CYP2C9 inh 95
CCCCC(=O)Nc1cccc(-c2nc3ncccc3o2)c1	none
CCOC(=O)N1CCC(n2c(SCC(=O)NCCC3=CCCCC3)nc3ccccc3c2=O)CC1	CYP2C19 inhib 58.3, CYP2C9 inh 67.5
CN(Cc1ccccc1)C(=O)CCS(=O)(=O)c1ccc2c(c1)n(C)c(=O)c(=O)n2C	none
COc1ccc(N2C(=O)NC3CC2(C)Oc2ccc(Br)cc23)cc1OC (stereo not given)	CYP2C9 inh 74
CCOC(=O)c1cnc2cc(Cl)c(OC)cc2c1NCC1CCCO1 (stereo not given)	CYP2C9 inh 69.9
O=C(CN1C(=O)c2cccc3cccc(c23)C1=O)N1CCN(Cc2ccc3c(c2)OCO3)CC1	CYP2C9 inh 55
CCCNC(=O)c1cc(S(=O)(=O)N2CCc3ccccc32)ccc1F	none (no result: CYP2C19 inhib, CYP2C19 act, CYP2C9 inh, CYP2C9 act)
CN1CCN(S(=O)(=O)c2ccc(Cc3ccc(S(=O)(=O)N4CCN(C)CC4)cc3)cc2)CC1	none
Cc1cn(S(=O)(=O)c2ccc(Br)c3ccccc23)cn1	none
O=C(CN(C1CCCCC1)S(=O)(=O)c1ccc(Cl)cc1)NCCCO	CYP2C19 inhib 60
NC(=O)C1CCN(C(=O)c2ccc(NC3=NC4CS(=O)(=O)CC4S3)cc2)CC1 (stereo not given)	none
Cc1cccc(C)c1N1C(=O)c2ccccc2C1=O	CYP2C19 inhib 54
Cc1sc2nc(SCc3nnc(-c4cccs4)o3)n(C3CCCC3)c(=O)c2c1C	CYP2C9 inh 83, PostGolgi ctrl 30
Clc1ccc(CSCCc2ccncc2)cc1	CYP2C19 inhib 100.4, CYP2C9 inh 100.0
CC(=O)N(CCC(c1ccccc1)c1ccco1)Cc1cccs1 (stereo not given)	none
O=C(NCCc1nc2ccccc2[nH]1)c1ccco1	CYP2C19 inhib 54.8
Cc1cc(-n2nc(C)cc2C)nc(NS(=O)(=O)c2ccccc2)n1	none
COc1cc(C(=O)Nc2ccc(OCC(=O)O)cc2)cc(OC)c1OC	none
Cc1ccc(C2=N/C(=C/c3cccs3)C(=O)N2Nc2ccccc2)cc1	none
COCCCn1c(CCC(=O)O)ccc1-c1cccs1	PostGolgi ctrl 30
COc1ccc(CN(C(=O)CNC(=O)c2ccco2)C(C(=O)NC2CCCC2)c2ccco2)cc1 (stereo not given)	CYP2C19 inhib 62, CYP2C9 inh 62, PostGolgi ctrl 39
COC(=O)c1ccc(Cl)c(NC(=O)CN2CCOCC2)c1	none
Cc1cc(CCN2CCC(=O)NC2=S)ccc1OC(C)C	CYP2C19 inhib 80
CCCn1nnc(NC(=O)c2ccc(-c3ccccc3)cc2)n1	none
O=C(CSc1nnc(-c2ccc(S(=O)(=O)N3CCCC3)cc2)o1)NCc1ccco1	CYP2C19 inhib 63.3, CYP2C9 inh 76.6
c1ccc(CN2CCC3(CC2)Nc2ccccc2CO3)cc1	CYP2C19 inhib 91
Cc1c(NC(=O)c2ccc(Br)o2)cccc1C(=O)O	none
CCc1c(C)nc(N)n2c(SCC(=O)N3CCN(c4ccccc4OC)CC3)nnc12	none (no result: PostGolgi ctrl, PostGolgi yeast)
C=CCn1c(N)c(C(=O)OCCC)c2nc3ccccc3nc21	CYP2C19 inhib 77.3, CYP2C9 inh 69.4
O=C(NCCO)C(F)(F)C(F)(F)C(F)(F)OC(F)(C(=O)NCCO)C(F)(F)F (stereo not given)	none
Cc1nn(CC(=O)N2CCOCC2)c(=O)c2ccccc12	none
Cc1ccc(C)c(NC(=S)NC(NC(=O)/C=C/c2ccccc2)C(Cl)(Cl)Cl)c1 (stereo not given)	none
Cc1ccc(-c2nc(NC(=O)CSc3nnc(C)s3)ns2)cc1	CYP2C19 inhib 65.0
